Screens as filed in PubChem.
FMDV inh = High Throughput Screening for Foot and Mouth Disease Virus Antivirals. 410,000 compounds, 1.2% hits. FMDV antiviral cell-based qHTS. Potency, µM (titrated, usually from 57.9 µM), without a hit: at the top dose activity change, negative = inhibition, actives largely listed as inhibitors; calls by dose curve; tested in HEK293T cells; further: read-out not given here; potency means the concentration at half of the fitted maximal effect; on the % scale 0 is the no-effect control and ±100 the full control effect; nearly all actives have a fitted effect of over 45% in size
Giardia FBPA inh = qHTS Assay for Inhibitors of Fructose-1,6-bisphosphate Aldolase from Giardia Lamblia | A8B2U2 | purified Giardia FBPA | Potency, µM (top dose mostly 59.6 µM), inactives show at the top dose activity, negative = inhibition, actives largely listed as inhibitors | 290,000 compounds, 0.71% hits; further: potency means the concentration at half of the fitted maximal effect; on the % scale 0 is the no-effect control and ±100 the full control effect; nearly all actives have a fitted effect of over 55% in size
Target sequence (A8B2U2 whole entry, looked up): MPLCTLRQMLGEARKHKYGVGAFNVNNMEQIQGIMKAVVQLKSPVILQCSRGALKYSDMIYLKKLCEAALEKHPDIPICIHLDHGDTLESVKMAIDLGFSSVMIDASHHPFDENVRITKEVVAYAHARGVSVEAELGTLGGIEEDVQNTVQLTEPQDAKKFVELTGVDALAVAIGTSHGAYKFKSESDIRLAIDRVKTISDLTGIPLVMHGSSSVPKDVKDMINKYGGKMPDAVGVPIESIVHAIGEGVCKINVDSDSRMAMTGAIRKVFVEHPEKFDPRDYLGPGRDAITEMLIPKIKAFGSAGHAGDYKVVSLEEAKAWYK
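Giardia FBPA (40 nM reagent) was preincubated 10 min at RT with compound (up to 57.5 uM final), then substrate plus GAPDH/TPI/NAD/arsenate coupling system with diaphorase/resazurin was added; resorufin fluorescence (525/598 nm) was read after 20 min.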
MARV entry inh = qHTS for inhibitors of binding or entry into cells for Marburg Virus; AID 540276, 2011; 300,000 compounds, 1.8% hits; Marburg virus pseudotyped entry inhibition, cell reporter; Potency, µM (doses to about 37.8 µM), for inactives: at the top dose activity change, negative = inhibition, hits mostly inhibitors; calls by dose curve; tested in HEK293 cells; further: potency means the concentration at half of the fitted maximal effect; on the % scale 0 is the no-effect control and ±100 the full control effect
HCV inh = qHTS Assay for Inhibitors of Hepatitis C Virus (HCV); Potency, µM (highest dose often 41.8 µM), for inactives: top-dose activity change, negative = inhibition, actives largely listed as inhibitors; 340,000 compounds, 3.4% hits; AID 651820, 2012; Huh7.5.1 HCVcc-Cre infection, luciferase reporter, 44 h; further: potency means the concentration at half of the fitted maximal effect; on the % scale 0 is the no-effect control and ±100 the full control effect
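Seed cells (1,000/well) for 4 h; treat with compound and infect with HCVcc-Cre, moi about 0.5. Incubate 44 h, then detect luciferase activity.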
HCMV inh = qHTS Assay for inhibitors of the human cytomegalovirus (HCMV) | activity change, negative = inhibition, % at 57.5 µM | 410,000 compounds, 4.5% hits | HFF cells, HCMV-luciferase reporter, 72 h; stronger effect = lower value; in the data active means activity change below about -60%; inconclusive means no clear call, values can overlap the other calls; inactive means above about -39%; further: on the % scale 0 is the no-effect control and ±100 the full control effect
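After 16 h attachment at 37C, HFF cells received test compound and HCMV-luciferase (1 PFU/cell); reporter luminescence read 72 h later, data normalized against buffer-only and known inhibitor Salinomycin.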
Lassa entry inh = qHTS for Inhibitors of binding or entry into cells for Lassa Virus. Lassa virus pseudotype entry inhibition, cell reporter. Potency, µM (titrated, usually from 37.9 µM), without a hit: top-dose activity change, negative = inhibition, usual class: inhibitors. 300,000 compounds, 1.2% hits. AID 540256, 2011; calls by dose curve; tested in HEK293 cells; further: potency means the concentration at half of the fitted maximal effect; on the % scale 0 is the no-effect control and ±100 the full control effect; nearly all actives have a fitted effect of over 50% in size
HCV inh confirm = qHTS Assay for Inhibitors of Hepatitis C Virus (HCV): Confirmation Assay for Cherry-picked Compounds. 640 compounds, 78% hits. AID 720575, 2013. shares compounds with HCV inh. Potency, µM (doses to about 41.8 µM), for inactives: top-dose activity, negative = inhibition, hits mostly inhibitors. HCVcc-Cre infectious virus cell assay, luciferase, inhibition; further: potency means the concentration at half of the fitted maximal effect; nearly all actives have a fitted effect of over 80% in size
HCV host tox = qHTS Assay for Inhibitors of Hepatitis C Virus (HCV): Cytotoxicity Counterscreen for Cherry-picked Compounds; shares compounds with HCV inh; HCV host cell line cytotoxicity counterscreen; Potency, µM (top dose mostly 41.8 µM), inactives show top-dose activity change, negative = cytotoxicity, hits mostly inhibitors; 640 compounds, 22% hits; AID 720576, 2013;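 further: potency means the concentration at half of the fitted maximal effect; 44 h compound exposure; on the % scale 0 is the no-effect control and ±100 the full control effect; nearly all actives have a fitted effect of over 55% in size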
Starred values were filed as active, the others as inactive; ? = inconclusive; . = no result given; [ ] = remark or other dose. This is a sample that favours compounds with a hit; in the whole collection about 8.3% have one here. Unless noted, the call rests on the fitted dose curve; in most records, active means well fitted curve in the direction sought with a large enough effect; inconclusive means small, poorly fitted or top-dose-only effect, or another doubt; inactive means no such curve, though single readings can be large; an effect the other way counts as inactive or inconclusive.

SMILES | FMDV inh | Giardia FBPA inh | MARV entry inh | HCV inh | HCMV inh | Lassa entry inh | HCV inh confirm | HCV host tox
Cc1cc(Oc2ccc(N)cn2)ccc1Cl | 28% | -7% | 8% | ? | 99 | -4% | ? | 49%
CCN(CC)C(=O)CSc1nc2cc3c(cc2c(=O)n1Cc1ccc(OC)cc1)OCO3 | 21% | -3% | -9%[46.1 µM] | ? | ? | ? | 5.6µM* | 12%
O=C(COc1ccccc1F)Nc1nnc(-c2ccncc2)s1 | 21% | -1% | 0% | -5% | -36 | 11% | . | .
Cc1ccc(-n2nc3c(N4CCC(C(=O)NCc5ccccc5Cl)CC4)nnc(C)c3c2C)cc1 | ? | . | . | . | -28 | -15%[46.1 µM] | . | .
CCCCCOC(=O)CSc1nc2c(c(=O)[nH]c(=O)n2C)n1Cc1ccc(Cl)cc1 | -15% | 4% | 35% | 2.8µM* | 9 | -3% | 5.6µM* | 20%
Nc1nc(F)nc2c1ncn2[C@@H]1O[C@H](CO)[C@@H](O)[C@H]1O | ? | . | . | 0.79µM* | -96* | . | 2µM* | 6.3µM*
COc1ccc(OC)c(NC(=O)c2ccccc2SC)c1 | 18% | 2% | ? | 8.9µM* | -35 | -5% | ? | -13%
O=C(CC1C(=O)N(c2ccccc2)C(=O)N1CCC1=CCCCC1)Nc1ccc(F)cc1 (centres undefined) | 5% | . | ? | . | -5 | -6%[46.1 µM] | . | .
Cc1cc(N2CCN(c3ccccc3)CC2)nc(-n2nc(C)cc2C)n1 | ? | 16% | ? | . | -34 | 36%[14.3 µM] | . | .
O[C@@H]1COC2[C@@H](O)CO[C@@H]21 (some centres undefined) | . | 14% | . | . | . | . | . | .
CO[C@H]1COC(=O)C/C=C\[C@H](C)[C@@H](OC)COC(=O)[C@@H](C)NC(=O)C/C=C\[C@@H]1C | . | 5%[12.9 µM] | . | . | . | . | . | .
CCn1c2c(c(=N)c3ccccc31)CCC2 | ? | 0% | -26% | 8.9µM* | -77* | -1% | 25µM* | ?
Cc1nc2c(c(=O)c3ccccc3n2C)c(=O)n1C1CCCCCC1 | 24% | 6% | ? | ? | -17 | 15% | . | .
Cn1c(-c2cccc(C(F)(F)F)c2)cc2cnc(Nc3ccc(Oc4ccccc4)cc3)cc21 | . | . | . | . | -15 | . | . | .
COCCn1ccc2c(OCC(=O)Nc3cc(OC)ccc3OC)cccc2c1=O | -40% | . | ? | ? | -7 | ? | . | .
COc1ccc(CC(=O)Nc2cccc(-c3nnc(-c4ccc(C)cc4)o3)c2)cc1OC | 4µM* | 0% | 9.2µM* | 3.2µM* | -93* | ? | 6.3µM* | -27%
COc1ccc(-c2cn(-c3ccc(C)c(C)c3)c(=S)[nH]2)cc1OC | ? | 19% | -2% | ? | ? | 0% | . | .
NC1(C#Cc2ccc3oc(=O)c(-n4cc(C5(O)CCCCC5)nn4)cc3c2)CCCCC1 | 2% | . | . | 0% | -3 | . | . | .
Cc1ccc(/C=C2/Sc3ccccc3N(CC(=O)NCC3CCCO3)C2=O)cc1 (centres undefined) | -18% | . | . | ? | . | . | . | .
CC(C)NC1CCC(Nc2ccnc3cc(Cl)ccc23)CC1 (centres undefined) | -32% | . | 2.8µM* | 2.8µM* | ? | ? | 4µM* | -72%
COc1cc(C(=O)Nc2cccc(NC(=O)c3cccs3)c2)cc(OC)c1OC | 11% | 3% | . | ? | 33 | . | 13µM* | 72%
c1ccc(-c2nn3c(Cn4nnc5ccccc54)nnc3s2)nc1 | 1% | -10% | 19% | -31% | 9 | 6% | . | .
CC(=O)Nc1cccc(-c2nnc(-c3ccccc3)o2)c1 | -4% | 5% | ? | 6% | 113 | 0% | . | .
C=CCNC(=S)N/N=C/c1ccc(C(F)(F)F)cc1 | ? | ? | . | 8.9µM* | -86* | . | 8.9µM* | 13µM*
COc1ccc(CNC(=O)C(=O)c2cn(CC(=O)N3CCOCC3)c3ccccc23)cc1 | 23% | . | . | -3% | 0 | . | . | .
SMILES | FMDV inh | Giardia FBPA inh | MARV entry inh | HCV inh | HCMV inh | Lassa entry inh | HCV inh confirm | HCV host tox
Cc1cccc(CN2CCN(CC(=O)NCCCN3CCN(c4ccc(F)cc4)CC3)C2=O)c1 | ? | 2% | ? | 5.6µM* | ? | -12% | 22µM* | ?
COc1ccc(N/N=C(/N=Nc2nc(C)cc(=O)[nH]2)c2ccccc2)cc1 | -8% | -20% | 4.5µM* | 4.5µM* | -89* | 5µM* | 7.9µM* | 11µM*
COc1cc(NC(=O)c2ccccc2F)c(OC)cc1NC(=O)CN1CCOCC1 | 38% | -15% | 1%[46.1 µM] | ? | 6 | -18% | ? | 11%
O=C(CSC1=NS(=O)(=O)c2ccccc2N1)NCCc1ccccc1 | 1% | . | -2% | 34% | 5 | 14%[46.1 µM] | . | .
COc1cccc(NC(=O)Cn2nc(C)c3c(C)n(-c4ccccc4)nc3c2=O)c1 | -7% | . | . | . | ? | 24%[46.1 µM] | . | .
COCCCn1cnn2c(=O)c3ccccc3nc2c1=O | . | . | . | . | 20 | . | . | .
Cc1ccc2cc(CNC(C)CO)c(N3CCC(O)CC3)nc2c1 (centres undefined) | 10% | . | . | . | . | . | . | .
CCCCn1c(=N)n(CC(O)COc2cccc(C)c2)c2ccccc21 (centres undefined) | ? | 2% | ? | 8.9µM* | -63* | ? | 14µM* | ?
COc1ccc(S(=O)(=O)Nc2cccc(-c3ccc(N4CCCCCC4)nn3)c2)c(OC)c1 | 30% | . | . | 3.5µM* | -23 | -29%[46.1 µM] | 20µM* | -15%
O=C1C(=O)N(Cc2ccc(Cl)c(Cl)c2)c2ccccc21 | -3% | -15% | . | . | . | . | . | .
C/C(=N\NC(=S)Nc1cc(S(=O)(=O)N2CCOCC2)ccc1Cl)c1ccccc1F | 13µM* | 7% | ? | ? | -92* | ? | 22µM* | ?
O=C(N/N=C1\CCCc2c1[nH]c1ccc(Cl)cc21)c1ccncc1 | ? | 2% | 1% | 3.2µM* | ? | . | 8.9µM* | ?
Clc1cccc(-n2ncc3c(NCCCN4CCOCC4)ncnc32)c1 | 19% | . | . | . | 6 | ? | . | .
O=C(Nc1ccccc1N1CCOCC1)c1cc2c(s1)CCCCC2 | 40% | -3% | ? | -6% | -34 | ? | . | .
CC(C)(C)C1C/C(=C/c2ccccn2)C(=O)/C(=C/c2ccccn2)C1 (centres undefined) | 3.5µM* | ? | . | 0.89µM* | . | . | 1µM* | 1.4µM*
